# Data reported in PubChem BioAssay (EPA / NIEHS).
# Active and inactive are the calls of the source. How the source made its calls: active means hit-call score of the fitted dose curve at least 0.9, where 1 is the maximum; inactive means score below 0.9.
# Target: Cellular tumor antigen p53 (Homo sapiens) (UniProt P04637)
# Assay: ATG_p53_CIS: Attagene CIS-FACTORIAL HepG2 Assay for human p53 Transcription Factor (AID 2282994)
# Settings: HepG2 p53 cis-element reporter, Attagene mRNA; actives raise or lower the signal
# Description: ATG_CIS is a cell-based, multiplexed-readout assay that uses HepG2, a human liver cell line, with measurements taken at 24 hours after chemical dosing in a 24-well plate.ATG_p53_CIS is one of 52 assay component(s) measured or calculated from the ATG_CIS assay. It is designed to make measurements of mRNA induction, a form of inducible reporter, as detected with fluorescence intensity signals by Reverse transcription polymerase chain reaction (RT-PCR) and Capillary electrophoresis technology.Data from the assay component ATG_p53_CIS was analyzed into 1 assay endpoint. This assay endpoint, ATG_p53_CIS, was analyzed with bidirectional fitting relative to DMSO as the negative control and baseline of activity. Using a type of inducible reporter, measures of mRNA for gain or loss-of-signal activity can be used to understand the reporter gene at the transcription factor-level as they relate to the gene TP53. Furthermore, this assay endpoint can be referred to as a primary readout, because this assay has produced multiple assay endpoints where this one serves a reporter gene function. To generalize the intended target to other relatable targets, this assay endpoint is annotated to the dna binding intended target family, where the subfamily is tumor suppressor.
# Human liver HepG2 cells are transiently transfected with multiple reporter transcription units (MRTUs) in 6-well plates using FuGene 6 reagent (Roche; 3 ml FuGene/1 mg DNA). The MRTU constructs are regulated by a cis-regulating element (promoter). […] A major difference between the CIS and TRANS system is that in CIS activities of endogenous TFs are measured, whereas the TRANS assay evaluates changes in activities of exogenous, chimeric NR-Gal4 proteins. […] At the end of 24 hour incubation, total RNA was isolated using TriZol reagent (Invitrogen). The isolated RNA is then reverse-transcribed using oligo(dT) primer and Mo-MLV reverse transcriptase (Invitrogen) with DNAse I (Ambion) treatment for 30 min. The one-tenth of the produced cDNA was amplified by PCR using Taq DNA polymerase (Invitrogen) and two reporter sequence-specific primers. The PCR products were fluorescently labeled by primer extension with 6-arboxyfluorescein (6-FAM) 5'-labeled reporter sequence-specific primer (2 min at 95 C, 20 s at 68 C and 10 min at 72 C) and these products were digested with 5U of HpaI (New England Biolabs) for 2h at 37 C. The fragments were purified using Qiaquick PCR columns (Qiagen), analyzed on an ABI 3130xL genetic analyzer (Applied Biosystems) with peak positions identified by using a set of X-rhodamine (ROX)-labeled MapMarker1000 molecular weight standards (BioVentures). The raw capillary electrophoresis data was processed using Attagraph software (Attagene).
# Sequence of Cellular tumor antigen p53 (Homo sapiens) (P04637 whole entry, looked up): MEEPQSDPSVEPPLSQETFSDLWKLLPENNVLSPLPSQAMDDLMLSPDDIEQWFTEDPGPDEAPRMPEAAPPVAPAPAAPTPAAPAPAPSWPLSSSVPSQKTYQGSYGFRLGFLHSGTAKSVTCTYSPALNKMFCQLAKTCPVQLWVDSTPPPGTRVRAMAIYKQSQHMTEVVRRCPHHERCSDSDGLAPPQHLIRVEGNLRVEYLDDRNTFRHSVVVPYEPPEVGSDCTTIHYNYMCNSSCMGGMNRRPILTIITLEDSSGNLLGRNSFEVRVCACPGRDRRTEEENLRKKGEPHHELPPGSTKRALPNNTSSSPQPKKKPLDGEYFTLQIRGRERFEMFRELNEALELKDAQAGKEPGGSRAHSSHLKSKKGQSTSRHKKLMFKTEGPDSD
SMILES,outcome,AC50
CC(C)OC=O,inactive,–
CSc1ccc(O)cc1C,inactive,–
CC(C)=CCCC(C)O (stereo not given),inactive,–
O=S(=O)(Cl)C(F)(F)C(F)(F)C(F)(F)C(F)(F)C(F)(F)C(F)(F)C(F)(F)C(F)(F)F,inactive,–
O=C=NCc1cccc(CN=C=O)c1,inactive,–
CCC(C)CO (stereo not given),inactive,–
Brc1ccccn1,inactive,–
Cc1ccc(S(=O)(=O)C(I)I)cc1,–,8.91 µM (active)
COCCOCCC[Si](C)(O[Si](C)(C)C)O[Si](C)(C)C,inactive,–
CCc1cccc(C)c1N(C(=O)C(=O)O)C(C)COC (stereo not given),inactive,–
CCN=c1cc2oc3cc(NCC)c(C)cc3c(-c3ccccc3C(=O)OCC)c-2cc1C,–,1.56 µM (active)
CCN(CC)c1ccc(C=O)cc1,inactive,–
Nc1cccnc1N,inactive,–
Nc1c(Br)cc([N+](=O)[O-])cc1Br,inactive,–
CC(C)Nc1ccc(NC(C)C)c2c1C(=O)c1ccccc1C2=O,inactive,–
CCc1ccc(C)nc1,inactive,–
C#CC(O)CCC (stereo not given),inactive,–
Cc1ccc2c(c1)OCC(=O)CO2,inactive,–
N#CCCOCCC#N,inactive,–
CCCCOC(=O)C(C)O (stereo not given),inactive,–

SMILES,outcome,AC50
FC(F)(F)C(F)(F)C(F)(F)CC1CO1 (stereo not given),inactive,–
O=C(O)C(F)(F)C(F)(F)C(F)(F)OC(F)(F)F,inactive,–
CCCC(=O)OCC(COC(=O)CCC)OC(=O)CCC,–,89.1 µM (active)
Cc1ccc([N+](=O)[O-])c(C)c1,inactive,–
CC(C)(C)C(=O)C1C(=O)c2ccccc2C1=O,inactive,–
O=C(F)C1(F)C(F)(F)C(F)(F)C(F)(F)C(F)(F)C1(F)F,inactive,–
CC(C)CC=C(C=O)c1ccccc1,inactive,–
CCOCOCC,inactive,–
CCN(CCO)S(=O)(=O)C(F)(F)C(F)(F)C(F)(F)C(F)(F)C(F)(F)C(F)(F)C(F)(F)C(F)(F)F,inactive,–
O=C(c1ccccc1)c1ccc(Cl)cc1,inactive,–
O=C(c1ccccc1)c1ccc(O)cc1O,inactive,–
CCOC(=O)C1CC(=O)C(=C(O)C2CC2)C(=O)C1 (stereo not given),inactive,–
CC1=CCC(=O)O1,inactive,–
CC(=O)CCC(C)C,inactive,–
CO[Si](C)(CCC(F)(F)C(F)(F)C(F)(F)C(F)(F)C(F)(F)C(F)(F)F)OC,inactive,–
COc1ccccc1C=O,inactive,–
C=C(C)CCCC,inactive,–
CCCCCCCCCc1ccc(OCCO)cc1,inactive,–
COC(F)(C(F)F)C(F)(F)F (stereo not given),inactive,–
CCCCOC(=O)[C@H](C)O,inactive,–
